# Test results: the supplement of paper PMC12340641
# The full ranking holds about 1,000 compounds; the median of “relative growth in counter assay (no AraC = 100%, AraC + DMSO = 0%)” is about -1.1, and the highest 2% start at about 20. Many of the other results were omitted from the sample, so the highest values are more common in it than they were.
# Tested on: HEK293FT dCK*-only
# Assay: relative growth in counter assay (no AraC = 100%, AraC + DMSO = 0%); higher = more growth rescue independent of IKZF1
# Details: compound concentration: 5 uM; AraC concentration: 0.3 uM; overnight pretreatment + 4 days AraC
# Procedure: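 Growth recovery screen of the molecular-glue-like (Specs) library. HEK293FT cells expressing a dCK*-IKZF1 fusion (primary) or dCK* alone (counter) were pretreated overnight with compound at 5 uM, then given 0.3 uM AraC for 4 days. Hoechst nuclei were counted by imaging. Primary: normalised to pomalidomide (100%) and DMSO (0%), mean of 2 replicates. Counter: normalised to no-AraC (100%) and AraC+DMSO (0%), single replicate.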
row,Compound,relative growth in counter assay
1,O=S(=O)(Cc1ccccc1)Nc1ccc(S(=O)(=O)Nc2ncccn2)cc1,5.8%
2,COCC(=O)N1CCC(c2cccc(Nc3nc(C)cs3)n2)CC1,14%
3,O=S(=O)(Nc1ncccn1)c1ccc(-n2cnnn2)cc1,-1.47%
4,COc1cccc(OC)c1C(=O)N1CCOC(c2cccc(Nc3nc(C)cs3)n2)C1 (stereo not given),10.3%
5,CC(C)CC(C(=O)Nc1ccc(S(=O)(=O)Nc2ccccn2)cc1)N1C(=O)c2ccccc2C1=O (stereo not given),0.21%
6,NC(=O)CN1CCCCC1c1csc(Nc2ccccn2)n1 (stereo not given),8.38%
7,COc1cc(NS(=O)(=O)c2ccc(Nc3nc(-c4c(C)nc5ncccn45)cs3)cc2)nc(OC)n1,2.39%
8,COc1ccccc1OCC(=O)Nc1ccc(S(=O)(=O)Nc2nc(C)cc(C)n2)cc1,-7.04%
9,Cc1ccc(Nc2nc(-c3sc(NC(=O)c4ccccc4)nc3C)cs2)nc1,74.3%
10,COc1ccc(C(=O)Nc2ccc(S(=O)(=O)Nc3cc(C)nc(C)n3)cc2)cc1,-14%
11,Cc1csc(Nc2cccc(C3CCCN3C(=O)c3cnc(C)nc3C)n2)n1 (stereo not given),-4.08%
12,CCOCC(=O)Nc1ccc(S(=O)(=O)Nc2ncccn2)cc1,-2.18%
13,Cc1nc(Nc2cccc(C3CN(C(=O)c4cn5cccc(C)c5n4)CCO3)n2)sc1C (stereo not given),2.16%
14,O=C(O)CCOCCOCCOCCOCCNc1ccc2c(c1)C(=O)N(C1CCC(=O)NC1=O)C2=O (stereo not given),9.95%
15,COCC(C)NC(=O)CN1CCC(c2cccc(Nc3nc(C)c(C)s3)n2)CC1 (stereo not given),25.6%
16,Cc1ccnc(NS(=O)(=O)c2ccc(NC(=O)C3c4ccccc4Oc4ccccc43)cc2)n1,-3.45%
17,COc1ccc(C(=O)Nc2ccc(S(=O)(=O)Nc3ncccn3)cc2)cc1OC,-2.72%
18,COc1ccc(Br)cc1/C=N/NS(=O)(=O)c1ccccc1,-21.2%
19,Cc1nc(Nc2cccc(C3CCN(C(=O)c4n[nH]c5c4CCCC5)CC3)n2)sc1C,14%
20,Cc1cc(C)nc(SCC(=O)Nc2ccc(S(=O)(=O)Nc3ncccn3)cc2)n1,19.9%
21,CC(=O)N1CCCC1c1csc(Nc2ccccn2)n1 (stereo not given),6.68%
22,Cc1cnc(Nc2cccc(C3CCN(CC(=O)N4CCC(C)CC4)CC3)n2)s1,-9.8%
23,CCOCCC(=O)Nc1ccc(S(=O)(=O)Nc2nccc(C)n2)cc1,-2.85%
24,CNC(=O)C(c1cccc(Nc2ncc(C)s2)n1)C1CCN(C(=O)c2cccc(Cl)c2F)CC1 (stereo not given),-0.24%

row,Compound,relative growth in counter assay
1,O=C(Nc1ccc(S(=O)(=O)Nc2ccccn2)cc1)c1cccc(Cl)c1,-0.42%
2,Cc1ccc(S(=O)(=O)Nc2ccc(S(=O)(=O)Nc3nccc(C)n3)cc2)cc1,-5.66%
3,Cc1ccn(CCC(=O)N2CCOC(c3cccc(Nc4ncc(C)s4)n3)C2)n1 (stereo not given),-1.16%
4,Cc1cnc(Nc2cccc(C3CN(C(=O)CCOc4cccc(F)c4)CCO3)n2)s1 (stereo not given),19.7%
5,Cc1ccnc(Nc2nc(-c3sc(NC(=O)c4ccccc4)nc3C)cs2)c1,68.2%
6,CC(=O)Nc1ccc(S(=O)(=O)Nc2nc(C)cc(C)n2)cc1,-0.14%
7,CC(=O)Nc1ccc(-c2csc(Nc3ccc(Cl)cn3)n2)cc1,-4.91%
8,Cc1csc(Nc2cccc(C3CN(C(=O)CCCc4ccc(F)cc4)CCO3)n2)n1 (stereo not given),36.2%
9,O=C(C1CCCCC1)N1CCOC(c2cccc(Nc3ncc(Cc4cccc(Cl)c4)s3)n2)C1 (stereo not given),13.1%
10,Cc1cc(C)cc(OCC(=O)Nc2ccc(S(=O)(=O)Nc3cc(C)nc(C)n3)cc2)c1,7.68%
11,Cc1ccc(OCC(=O)Nc2ccc(S(=O)(=O)Nc3ncccn3)cc2)cc1C,2.12%
12,O=C(NCc1cnc(Nc2cccc(C3CCN(C(=O)C4CCCCC4)CC3)n2)s1)c1cccc(F)c1,-9.34%
13,Cc1cnc(NC(=O)CN2CCC(c3cccc(Nc4nc(C)c(C)s4)n3)CC2)s1,24.2%
14,CCCCc1cnc(Nc2cccc(C3CCN(C(=O)C(C)(C)NC(=O)COC)CC3)n2)s1,-10.6%
15,Cc1cnc(Nc2cccc(C3CN(C(=O)CCC4CCCCC4)CCO3)n2)s1 (stereo not given),-1.73%
16,Cc1cc(C)nc(NS(=O)(=O)c2ccc(NC(=O)CCl)cc2)n1,23.6%
17,Cc1nc(Nc2cccc(C3CN(CC(=O)N4CCC(C)CC4)CCO3)n2)sc1C (stereo not given),7.05%
18,CC(C)(N)C(=O)N1CCC(c2cccc(Nc3ncc(-c4cccnc4)s3)n2)CC1,-23.8%
19,O=C1CCC(N2C(=O)c3cccc(N4CCC(C(=O)O)CC4)c3C2=O)C(=O)N1 (stereo not given),3.86%
20,CC(C)C(=O)N1CCCC1c1csc(Nc2ccccn2)n1 (stereo not given),6.43%
21,O=C(C1CCCCC1)N1CCOC(c2cccc(Nc3nccs3)n2)C1 (stereo not given),-5.66%
22,O=C(Nc1ccc(S(=O)(=O)Nc2ncccn2)cc1)c1ccccc1Br,-0.83%
23,CC(C)(C)C(=O)N1CCC(Cc2ccc(Nc3ncc(-c4ccc(F)cc4)s3)nc2)CC1,12.2%
24,CCOc1ccccc1OCC(=O)Nc1ccc(S(=O)(=O)Nc2ncccn2)cc1,2.46%

row,Compound,relative growth in counter assay
1,CCCCc1cnc(Nc2cccc(C3CCN(C(=O)C4(C)CCCN4C(=O)OC(C)(C)C)CC3)n2)s1 (stereo not given),5.27%
2,COC(=O)C(c1cccc(Nc2ncc(C)s2)n1)C1CCN(C(=O)C2(NC(=O)OC(C)(C)C)CCCCC2)CC1 (stereo not given),9.03%
3,Cc1csc(Nc2cccc(C3CN(C(=O)Cn4nc(C)ccc4=O)CCO3)n2)n1 (stereo not given),-2.02%
4,O=C(C1CNCCO1)N1CCC(c2cccc(Nc3ncc(-c4ccccc4)s3)n2)CC1 (stereo not given),1.14%
5,Cc1cnc(Nc2cccc(C3CN(C(=O)C4CCCO4)CCO3)n2)s1 (stereo not given),-14.9%
6,CC(C)(C)c1ccccc1OCC(=O)Nc1ccc(S(=O)(=O)Nc2ccccn2)cc1,4.41%
7,Cc1cnc(Nc2cccc(C3CN(C(=O)COc4ccccc4)CCO3)n2)s1 (stereo not given),-9.61%
8,Cc1cnc(Nc2cccc(C3CN(C(=O)C4CC4c4ccc(Cl)cc4)CCO3)n2)s1 (stereo not given),28.7%
9,COCC(C)NC(=O)CN1CCC(c2cccc(Nc3nccs3)n2)CC1 (stereo not given),-1.53%
10,Cc1ccnc(NS(=O)(=O)c2ccc(NC(=O)c3ccco3)cc2)n1,3.62%
11,COC(C)(C)C(=O)N1CCOC(c2cccc(Nc3ncc(C)s3)n2)C1 (stereo not given),-13%
12,CCCC(=O)Nc1ccc(S(=O)(=O)Nc2nc(C)cc(C)n2)cc1,-9.14%
13,Cc1cnc(Nc2cccc(C3CN(C(=O)C(C)(C)C)CCO3)n2)s1 (stereo not given),-10.3%
14,CC(C)c1cnc(Nc2cccc(C3CCN(C(=O)C4CCCCC4)CC3)n2)s1,11%
15,Cc1csc(Nc2cccc(C3CCCN3C(=O)c3ccc4[nH]c(C(C)C)nc4c3)n2)n1 (stereo not given),30.5%
16,Cc1cnc(Nc2cccc(C3CN(C(=O)c4ccccn4)CCO3)n2)s1 (stereo not given),-7.73%
17,COc1cccc(CCC(=O)N2CCOC(c3cccc(Nc4ncc(C)s4)n3)C2)c1 (stereo not given),6.36%
18,CN(C)CC(=O)N1CCCC1c1cccc(Nc2nccs2)n1 (stereo not given),-0.55%
19,Cc1cc(C)c2[nH]c3nc(SCC(=O)Nc4cccc(Cl)c4C)nnc3c2c1,-20.1%
20,CCCc1cnc(Nc2cccc(C3CN(C(=O)C4CCCCC4)CCO3)n2)s1 (stereo not given),-12.3%
21,O=[N+]([O-])c1ccc(S(=O)(=O)Nc2ccccn2)cc1,-0.83%
22,Cc1ccccc1N1C(=O)c2ccc(Oc3ccc(N)cc3)cc2C1=O,12.7%
